Records with an inconclusive call do not appear. Active and inactive are the calls of the source. Unless noted, calls come from the whole dose curve; as a rule, active = well fitted curve in the direction sought with a large enough effect; inconclusive = small, poorly fitted or top-dose-only effect, or another doubt; inactive = no such curve, though single readings can be large or run the other way.
Assays:
[1] = biological target: Nuclear receptor subfamily 1 group I member 3 (Homo sapiens) (UniProt Q14994); test: Primary qHTS for antagonist of constitutive androstane receptor (CAR) against the NCATS DSHEA and TCM libraries (AID 1794836);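 note: HepG2 cells stably expressing hCAR with CYP2B6 luciferase reporter stimulated by CITCO; series mostly up to about 40 µM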
Nuclear receptor subfamily 1 group I member 3 (Homo sapiens), sequence (Q14994 whole entry, looked up): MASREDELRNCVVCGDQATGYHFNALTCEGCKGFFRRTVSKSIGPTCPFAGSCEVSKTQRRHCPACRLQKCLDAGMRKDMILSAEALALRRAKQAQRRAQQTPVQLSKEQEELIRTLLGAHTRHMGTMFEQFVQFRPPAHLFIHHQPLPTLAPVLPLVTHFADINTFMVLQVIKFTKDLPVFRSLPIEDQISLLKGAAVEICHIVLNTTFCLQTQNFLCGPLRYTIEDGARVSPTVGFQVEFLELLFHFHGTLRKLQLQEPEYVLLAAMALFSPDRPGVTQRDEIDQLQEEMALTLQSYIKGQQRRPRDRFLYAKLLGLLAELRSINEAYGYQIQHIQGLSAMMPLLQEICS
Summary of the method: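 HepG2-CYP2B6-hCAR cells, attached 5 h, given compounds plus CITCO agonist […], incubated 24 h at 37 C. Luciferase luminescence read, multiplexed with CellTiter-Fluor viability (Ex/Em 405/540 nm).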

[2] = KB-8-5-11 P-gp reporter qHTS against the NCATS DSHEA and TCM libraries (AID 1919977); note: 0% is about no effect
Summary of the method: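 KB-8-5-11, 500 cells/well, DMEM/10% FBS without colchicine; 4 h attach; cpd titrations, 72 h, 37C/5% CO2; CellTiter-Glo, 30 min RT, luminescence.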

[3] = HepG2 viability counterscreen (readout 2: ATP content) against the NCATS DSHEA and TCM libraries (AID 1794840); note: 0% is about no effect
Summary of the method: (§1)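 Same wells read twice: first fluorescence from cleaved GF-AFC substrate (25 uM final, 30 min, 37C) for live-cell protease, then CellTiter-Glo luminescence after 30 min at room temperature for ATP. HepG2 cells were exposed ~24 h to substances.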

[4] = HepG2 viability counterscreen (readout 1: protease activity) against the NCATS DSHEA and TCM libraries (AID 1794841);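 note: cells exposed to compounds for about 24 h before the protease read; 0% is about no effect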
Summary of the method: as §1

[5] = KB-3-1 P-gp reporter qHTS against the NCATS DSHEA and TCM libraries (AID 1919975); note: 0% is about no effect
Summary of the method: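 KB-3-1 parental line, 1536-well qHTS: cells seeded, ~4 h attachment, pintool compound addition, ~72 h at 37C, then CellTiter-Glo, 30 min RT, luminescence. Concentration-response format.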

[6] = qHTS Counterscreen for compound interference against the NCATS DSHEA and TCM libraries (AID 1919978); conditions: firefly luciferase detection reagent interference, luminescence;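 note: compounds preincubated with 1 µM D-luciferin or buffer before detection reagent; % of control where 0% means no effect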
Summary of the method: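 Compounds, titrated from 19.5 nM to 39.8 uM final, were pinned onto 1 uM D-luciferin or plain 100 mM potassium phosphate. After 15 min at room temperature, luciferin detection reagent was added for 30 min before the luminescence read.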

[7] = Dual reporter qHTS for agonist of Pregnane X Receptor (hPXR) against the NCATS DSHEA and TCM libraries: Fluorescence readout (AID 1920058); note: 0% is about no effect
Summary of the method: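 Measures viability of the PXR reporter HepG2 line by protease-substrate fluorescence (405/540 nm), taken 1 h after CellTiter-Fluor addition. Substances are tested as concentration series over a ~24 h exposure, with rifampicin as agonist control.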

[8] = biological target: Nuclear receptor subfamily 1 group I member 2 (Homo sapiens) (UniProt O75469); test: Dual reporter qHTS for antagonist of Pregnane X Receptor (hPXR) against the NCATS DSHEA and TCM libraries: Luminescence Readout (AID 1920060);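 note: HepG2 cells carrying hPXR luciferase reporter stimulated with rifampicin at 2 µM; 0% is about no effect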
Nuclear receptor subfamily 1 group I member 2 (Homo sapiens), sequence (O75469 whole entry, looked up): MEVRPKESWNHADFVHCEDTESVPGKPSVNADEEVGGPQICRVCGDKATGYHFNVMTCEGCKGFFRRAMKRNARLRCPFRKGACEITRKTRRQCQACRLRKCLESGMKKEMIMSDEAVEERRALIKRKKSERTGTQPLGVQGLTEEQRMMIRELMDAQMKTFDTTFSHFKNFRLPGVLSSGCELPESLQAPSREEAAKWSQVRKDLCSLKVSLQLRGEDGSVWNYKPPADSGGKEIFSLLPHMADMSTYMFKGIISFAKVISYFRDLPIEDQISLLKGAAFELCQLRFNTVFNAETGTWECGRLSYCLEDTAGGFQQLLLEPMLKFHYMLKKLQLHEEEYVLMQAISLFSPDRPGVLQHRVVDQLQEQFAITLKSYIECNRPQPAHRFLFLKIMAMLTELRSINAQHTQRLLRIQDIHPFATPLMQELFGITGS
Summary of the method: (§2)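 Antagonist mode: rifampicin 2 uM final co-added with compounds to hPXR-LucHepG2 cells for 24 h at 37C. Viability by CellTiter-Fluor, Ex/Em 405/540 nm, 1 h; reporter by ONE-Glo luminescence.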

[9] = Dual reporter qHTS for antagonist of Pregnane X Receptor (hPXR) against the NCATS DSHEA and TCM libraries: Fluorescence Readout (AID 1920061); note: 0% is about no effect
Summary of the method: as §2

[10] = biological target: Peroxisome proliferator-activated receptor delta (Homo sapiens) (UniProt Q03181); test: qHTS assay for small molecule agonists of peroxisome proliferator-activated receptor delta signaling (AID 588534; calls by dose curve;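 note: 0% = DMSO basal wells and 100% = positive control agonist at 10 µM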)
Peroxisome proliferator-activated receptor delta (Homo sapiens), sequence (Q03181 whole entry, looked up): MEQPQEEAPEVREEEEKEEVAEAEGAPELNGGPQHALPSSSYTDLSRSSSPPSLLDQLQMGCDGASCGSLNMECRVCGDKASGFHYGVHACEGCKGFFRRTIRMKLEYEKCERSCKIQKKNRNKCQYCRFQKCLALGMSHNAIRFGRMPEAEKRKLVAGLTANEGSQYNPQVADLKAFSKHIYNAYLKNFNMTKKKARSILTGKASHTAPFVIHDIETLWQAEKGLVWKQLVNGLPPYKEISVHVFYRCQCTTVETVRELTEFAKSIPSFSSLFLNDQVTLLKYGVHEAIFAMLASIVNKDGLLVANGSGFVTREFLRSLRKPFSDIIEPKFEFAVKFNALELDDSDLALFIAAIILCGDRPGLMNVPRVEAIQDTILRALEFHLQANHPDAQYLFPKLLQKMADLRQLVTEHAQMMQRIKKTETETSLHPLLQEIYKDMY
Summary of the method: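 Reporter cells were plated and held 5 hrs at 37 C before compounds were added. After 18 hrs at 37 C, CCF4 dye was loaded for 2 hrs at RT and fluorescence measured.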

O=C(OCC1=C[C@@H](O)[C@@H]2C=CO[C@@H](O[C@@H]3O[C@H](CO)[C@@H](O)[C@H](O)[C@H]3O)[C@H]12)c1ccc(O)cc1
inactive: Potency [1] | Potency [2]

O=C(O)[C@H]1O[C@@H](Oc2c(-c3ccc(O)c(O)c3)oc3cc(O)cc(O)c3c2=O)[C@H](O)[C@@H](O)[C@@H]1O
inactive: Potency [1] | Potency [2]

O=c1cc(-c2ccc(O)cc2)oc2cc(O[C@H]3OC(CO)C(O)C(O)C3O)cc(O)c12 (stereo not given in full)
inactive: Potency [1] | Potency [2]

COC1=C[C@@]23CCN(C)[C@H](Cc4ccc(OC)c(O)c42)C3=CC1=O
inactive: outcome [3] | outcome [4] | outcome [5] | Potency [2] | max response [6] -3.14% | outcome [7] | outcome [8] | outcome [9]

C=C(C)C(CC=C(C)C)CC12CC(CC=C(C)C)C(C)(C)C(CC=C(C)C)(C(=O)/C(=C(\O)c3ccc(O)c(O)c3)C1=O)C2=O (stereo not given)
inactive: Potency [1]

CC(C)(O)[C@@H]1CC[C@](C)([C@@H]2[C@H](O)C[C@]3(C)C4C[C@@H](O[C@H]5O[C@@H](CO)[C@H](O)[C@@H](O)[C@@H]5O)C5C(C)(C)[C@H](O[C@H]6OC[C@H](O)[C@@H](O)[C@@H]6O)CC[C@]56CC46CC[C@@]23C)O1 (stereo not given in full)
inactive: Potency [1] | Potency [2]

Cc1ccc(C(C)C)cc1
inactive: Potency [1] | Potency [2]

C=C(C)C1CC=C(C)C(O)C1 (stereo not given)
inactive: outcome [10] | Potency [1] | Potency [2]

O=c1cc(-c2ccc(O)c(O)c2)oc2cc(O[C@@H]3O[C@@H](CO)[C@@H](O)[C@@H](O)[C@H]3O)cc(O)c12
inactive: Potency [1] | Potency [2]

O=C(/C=C/c1ccc(O)c(O)c1)O[C@H]1[C@H](O)C[C@](O)(C(=O)O)C[C@H]1OC(=O)/C=C/c1ccc(O)c(O)c1
inactive: Potency [1] | Potency [2]

CCCCCCCCC/C=C/C(=O)CCc1ccc(O)c(OC)c1
inactive: Potency [1] | Potency [2]

CCC(/C=C/[C@@H](C)[C@H]1CCC2C3CC=C4C[C@@H](O)CC[C@]4(C)C3CC[C@@]21C)C(C)C (stereo not given in full)
inactive: Potency [1] | Potency [2]

C=C[C@H]1CN2CC[C@@]3(C(=O)Nc4ccccc43)[C@@H]2C[C@@H]1/C(=C\OC)C(=O)OC
inactive: outcome [3] | outcome [4] | outcome [5] | Potency [2] | max response [6] -1.45% | outcome [7] | outcome [8] | outcome [9]

C=C1C[C@@]23CC[C@H]4[C@](C)(CCC[C@]4(C)C(=O)O[C@@H]4O[C@H](CO)[C@@H](O)[C@H](O)[C@H]4O)[C@@H]2CC[C@]1(O[C@H]1O[C@@H](CO)[C@H](O)[C@@H](O)[C@@H]1O)C3
inactive: Potency [1] | Potency [2]

CCCCCCCC/C=C\CCCCCCCCCCCCCC(=O)O
inactive: Potency [1] | Potency [2]

O=c1ccc2ccc(O)cc2o1
inactive: Potency [1] | Potency [2]

COC(=O)C1=CO[C@@H](C)[C@@H]2CN3CC[C@@]4(C(=O)Nc5ccccc54)[C@@H]3CC12 (stereo not given in full)
inactive: Potency [1] | outcome [3] | outcome [4] | outcome [5] | Potency [2] | max response [6] 3.44% | outcome [7] | outcome [8] | outcome [9]

O=S(=O)(O)O
inactive: outcome [3] | outcome [4] | outcome [5] | Potency [2] | max response [6] -1.96% | outcome [7] | outcome [8] | outcome [9]

COc1cc2c(cc1O)CC1NCCc3cc(OC)c(OC)c-2c31 (stereo not given)
inactive: Potency [1] | outcome [3] | outcome [4] | outcome [5] | Potency [2] | max response [6] -2.18% | outcome [7] | outcome [8] | outcome [9]

Source: PubChem BioAssay (NCATS)
